# Source: PubChem BioAssay
# Compounds with a hit are over-represented: about 1.4% of the library has one in this group of screens.
# PKM2 act – increases activity of human pyruvate kinase M2; P14618; purified PKM2, Kinase-Glo ATP luminescence, activation; response scale: 0% is enzyme alone, no compound; Potency, µM (top dose mostly 57.5 µM), inactives show at the top dose activation, usual class: activators; actives 0.34% (n = 260,000); AID 1631; further: potency means the concentration at half of the fitted maximal effect; nearly all actives have a fitted effect of over 55% in size
#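 Purified hPK-M2 (>95%) run at intermediate activity with 0.1 mM ADP and 0.5 mM PEP in 50 mM imidazole pH 7.2, KCl, MgCl2; 1 h room temperature. ATP formed read by Kinase-Glo luminescence; normalized to uninhibited and no-enzyme controls.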
# TrxR1 substrate – is turned over as a substrate by rat TrxR1. O89049. purified TrxR1 substrate turnover, NADPH consumption readout. Potency, µM (doses to about 114 µM), for the others: at the highest dose activity change, negative = substrate turnover. actives 0.01% (n = 390,000). AID 588456; further: potency means the concentration at half of the fitted maximal effect; nearly all actives have a fitted effect of over 50% in size
#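 Rat TrxR1, dispensed at 90 nM, was prereduced with 400 uM NADPH (final) for 5 min at ~22 deg C, then incubated with compound 15 min before 400 uM selenite. A first-read NADPH fluorescence drop versus no-compound background flagged substrates.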
# GLS inh – inhibitors of human glutaminase (GLS). O94925. GLS enzymatic activity, qHTS titration. Potency, µM (doses to about 45.5 µM), for inactives: at the highest dose activity change, negative = inhibition, actives largely listed as inhibitors. actives 0.21% (n = 410,000). AID 624170; further: potency means the concentration at half of the fitted maximal effect
# Target sequence (O94925 whole entry, looked up): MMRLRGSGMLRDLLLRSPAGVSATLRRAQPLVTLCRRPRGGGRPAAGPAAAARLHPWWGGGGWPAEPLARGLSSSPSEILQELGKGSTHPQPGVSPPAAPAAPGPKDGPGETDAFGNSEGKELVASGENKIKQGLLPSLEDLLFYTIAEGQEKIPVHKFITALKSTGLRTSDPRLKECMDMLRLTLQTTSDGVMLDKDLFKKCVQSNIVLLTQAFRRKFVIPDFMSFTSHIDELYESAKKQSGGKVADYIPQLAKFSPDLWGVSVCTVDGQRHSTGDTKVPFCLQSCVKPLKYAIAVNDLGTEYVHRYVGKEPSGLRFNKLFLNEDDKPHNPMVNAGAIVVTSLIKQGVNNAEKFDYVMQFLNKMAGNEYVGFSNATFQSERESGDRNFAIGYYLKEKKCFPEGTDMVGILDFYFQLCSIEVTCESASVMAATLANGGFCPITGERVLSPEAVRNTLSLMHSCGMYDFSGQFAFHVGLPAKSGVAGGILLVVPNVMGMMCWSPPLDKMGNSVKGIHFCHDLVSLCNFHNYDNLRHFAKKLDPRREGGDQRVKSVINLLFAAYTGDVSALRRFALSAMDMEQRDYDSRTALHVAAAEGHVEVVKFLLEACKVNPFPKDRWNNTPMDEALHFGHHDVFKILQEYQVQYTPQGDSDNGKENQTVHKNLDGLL
#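 Two-point fluorescence kinetic (t0, 30 min RT) for hKGA; glutamate detected via glutamate oxidase–HRP–Amplex Red. Substrate: 1 mM L-glutamine solution; buffer 45 mM KH2PO4, pH 8.2.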
# rTrxR1 inhibitor – blocks rat thioredoxin reductase 1; AID 588453; recombinant rTrxR1, NADPH fluorescence consumption, selenite substrate; actives 1% (n = 390,000); O89049; Potency, µM (top dose mostly 114 µM), inactives show at the top dose activity change, negative = inhibition, usual class: inhibitors; further: potency means the concentration at half of the fitted maximal effect; nearly all actives have a fitted effect of over 65% in size
#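 Rat TrxR1 (90 nM in the dispensed reagent) was pre-reduced with 400 uM NADPH for 5 min at room temperature, then incubated with compound for 15 min. After 400 uM selenite was added, NADPH fluorescence (Ex 340/Em 450 nm) was followed for 8 min.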
# mIDH1 inhibitor – blocks human mutant IDH1 R132H enzyme; Potency, µM (series often up to 76.6 µM), inactives show at the top dose activity change, negative = inhibition, hits mostly inhibitors; O75874; actives 0.093% (n = 390,000); IDH1-R132H enzyme, NADPH consumption, diaphorase/resazurin fluorescence; further: potency means the concentration at half of the fitted maximal effect; nearly all actives have a fitted effect of over 65% in size
#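 IDH1-R132H (0.5 ug/mL) preincubated 30 min with compound, then NADPH (0.016 mM) and alpha-KG (2 mM) added; 80 min at RT, pH 7.5. Remaining NADPH coupled via diaphorase/resazurin to fluorescence (540/590 nm); concentration-response curves normalized to no-enzyme control.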
# LDHA inh – inhibitors of human lactate dehydrogenase A; AID 1347041; P00338; actives 0.15% (n = 480,000); purified LDHA, NADH/diaphorase-resazurin fluorescence; active compounds read low; activity change, % (values are at about 110 or 230 µM); in the data active means activity change below about -30%; inconclusive means mostly about -25% to -30%;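 further: plate controls were DMSO wells for no effect and wells without enzyme for full effect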
#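 Remaining NADH was detected by diaphorase (0.133 mg/mL) converting 37 µM resazurin to fluorescent resorufin, read at 0 and 20 minutes. The preceding 5-minute room-temperature reaction used 2 nM LDHA, 0.2 mM sodium pyruvate and 0.06 mM NADH at pH 7.4.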
# Active calls of the source: *; ? = inconclusive; nt = no result given; [ ] = dose if it differs, or a comment. Unless noted, the call rests on the fitted dose curve; in most records, active means well fitted curve in the direction sought with a large enough effect; inconclusive means small, poorly fitted or top-dose-only effect, or another doubt; inactive means no such curve, though single readings can be large; an effect the other way counts as inactive or inconclusive. Unless noted, on the % scale 0 is the no-effect control and ±100 the full control effect.
SMILES,PKM2 act,TrxR1 substrate,GLS inh,rTrxR1 inhibitor,mIDH1 inhibitor,LDHA inh
O=C(Nc1cccc(-c2nnnn2C2CC2)c1)NC1CCCCCC1,nt,nt,nt,nt,nt,3.4
COC1(OC)C=CC(=O)C=C1NC(=O)c1ccccc1OC(C)=O,nt,-4.5%[57.1 µM],-0.2%,12.6µM*,nt,18.2
C/C=C/C=C/C(=O)N1CC2(CC(c3cccc(NC(=O)CCCCC)c3)=NO2)C[C@H]1C(N)=O (stereo not given in full),7.94µM*,0.0%,?,28.2µM*,0.9%,1.6
CCOc1ccc(C(=O)CCC(=O)NN2CCCCC2)cc1,nt,nt,14.6%,nt,-4.5%,-1.4
Cc1cc(C)c(C#N)c(SCCS(=O)(=O)c2ccc(Cl)cc2)n1,20µM*,3.6%,14.0%,4.4%,2.8%,-7.7
O=C(/C=C/c1ccc(Br)o1)NCCCN1CCOCC1,-2.1%,-2.5%,-1.4%,8.91µM*,1.0%,0.3
COc1cc(/C=C(\C#N)c2[nH]nc(N)c2C#N)cc(OC)c1O,0.3%,1.3%[57.1 µM],10µM*,-1.2%[57.1 µM],-15.1%,5.9
CCS(=O)(=O)c1c([N+](=O)[O-])ncn1C,-9.0%,2.9%,-0.8%,0.794µM*,-1.5%,-0.5
CCCC(=O)NCc1ccc2c(c1)cc(C)n2C,-7.7%,-3.9%,4.0%,18.2%,-0.4%,4.7
CC(C)(C)c1ccc(C(=O)CC(Sc2ccc(Cl)cc2)C(=O)O)cc1 (stereo not given),21.2%,-5.7%,-11.7%,56.2µM*,-7.8%,-7.6
CCCCn1c(SCN2C(=O)c3ccccc3C2=O)nc2cc(S(N)(=O)=O)ccc21,15.8µM*,-0.3%,2.9%,8.8%,15.2%,-1.7
COc1ccc(N2C(=O)[C@@H]3C(c4cccnc4)=NO[C@@H]3C2=O)cc1,1.6%,0.4%,-0.8%,?,-5.0%,1.4
CCCS(=O)(=O)Nc1c(C(=O)OC)[nH]c2ccccc12,4.5%,-1.9%,0.9%,-4.7%,4.7%,3.0
COCCNC(=O)C(c1ccc(C)o1)N(C(=O)c1snc(C(N)=O)c1N)c1ccc(C)cc1 (stereo not given),6.1%,13.6%,16.6%,3.8%,-9.0%,-6.0
Cc1ccc(C2C(C#N)=C(N)Oc3c2ccc2ccccc32)cc1 (stereo not given),nt,nt,nt,nt,nt,43.2
Cc1ccc2nc(/C(C#N)=C\c3cccc(OCc4ccc(F)cc4)c3)[nH]c2c1,nt,nt,nt,nt,nt,-1.1
O=C(CCN1C(=O)/C(=C/c2ccco2)SC1=S)Nc1ccc(C(=O)O)c(O)c1,nt,-8.9%,?,44.7µM*,0.0%,24.3
O=C(Nc1ccc(C2=NCCN2)cc1)c1ccc(C(=O)Nc2ccc(C3=NCCN3)cc2)c(Cl)c1,6.3%,1.6%[57.1 µM],-14.8%,9.0%[57.1 µM],1.4%,-33.2*
Cc1[nH]c2ccccc2c1N=Nc1cc(C(=O)O)cc(C(=O)O)c1,-0.8%,?,33.1%,-13.8%,8.4%,-34.3*
CCOc1ccccc1CN1CCCCCC1c1sccc1C (stereo not given),nt,nt,nt,nt,nt,-30.8*
O=C(O)Cc1sc(NC2CC2)nc1-c1ccccc1,nt,nt,nt,nt,nt,-4.0
COc1cccc(NC(=O)c2cc[n+]([O-])cc2)c1,nt,nt,nt,nt,nt,-3.1
Cc1ccc(C)c(NC(=O)N2CCN(c3nc(C)cc(N4CCOCC4)n3)CC2)c1,nt,nt,nt,nt,nt,8.1
Cc1ccc(CNC(=O)CSc2ncc3c(n2)-c2ccc(Cl)cc2N(C)S3(=O)=O)cc1,nt,nt,nt,nt,nt,0.1
CO[C@@]1(NC(=O)CSCC#N)C(=O)N2C(C(=O)O)=C(CSc3nnnn3C)CS[C@@H]21,1.3%,6.7%[57.1 µM],11.2µM*,?,27.0%,-2.2
SMILES,PKM2 act,TrxR1 substrate,GLS inh,rTrxR1 inhibitor,mIDH1 inhibitor,LDHA inh
COc1ccc(CN(C)C(=O)CCn2ccc3ccccc32)c(OC)c1,nt,nt,nt,nt,nt,11.2
O=C(CN1CCN(c2ccccc2)CC1)c1c[nH]c2ccccc12,nt,7.7%[57.1 µM],-22.4%,22.0%[57.1 µM],1.8%,-2.6
CCc1ccc(NC(=O)c2nc3ccccc3nc2N2CCCC2)cc1,nt,nt,nt,nt,nt,-31.0*
O=C1OC(c2cccs2)=N/C1=C\c1ccc(-c2ccccc2Cl)o1,-4.8%,-9.3%,21.1%,?,6.1%,-8.3
COc1ccc2c(=O)c(Oc3ccc(C)cc3)c(C(F)(F)F)oc2c1,nt,nt,nt,nt,nt,8.8
CCOc1ccccc1N1C(=O)CC(Sc2ncccc2C(=O)O)C1=O (stereo not given),6.6%,1.7%,17.8µM*,-9.1%,-0.2%,-8.6
CS(=O)(=O)Nc1cccc(C2=NN(S(=O)(=O)c3ccccc3)C(c3ccco3)C2)c1 (stereo not given),22.4µM*,-2.5%,10.7%,0.5%,6.6%,-0.1
COc1cc(/C=C(\C#N)c2ccccn2)cc(OC)c1O,6.8%,-7.0%,19.5%,5.7%,4.7%,-4.5
C[C@@H]1CN([C@H](C)CO)C(=O)CCCn2nncc2CO[C@@H]1CN(C)S(=O)(=O)c1ccc(Oc2ccccc2)cc1,nt,nt,0.5%,nt,3.7%,-0.6
COC(=O)c1ccc2c(c1)sc(=NC(=O)CCS(=O)(=O)c1ccccc1)n2C,nt,18.8%,3.4%,-13.7%,2.8%,-0.4
Brc1cccc(N=Cc2c3ccccc3cc3ccccc23)c1,nt,nt,nt,nt,nt,7.4
CN(C)C(=O)c1ccc(NCC(=O)N2N=C(c3cc4ccccc4o3)CC2c2ccco2)cc1 (stereo not given),nt,nt,nt,nt,nt,6.9
O=C(NCCC12CC3CC(CC(C3)C1)C2)c1ccc(Cl)cc1,nt,nt,nt,nt,nt,-13.1
O=C(NCc1noc(-c2ccco2)n1)c1ccc(Br)cc1,nt,nt,nt,nt,nt,6.1
CC1=NOC(=O)/C1=C/c1ccc(-c2ccc(Cl)cc2)o1,13.0%,nt,nt,nt,nt,nt
C=CCN1C=C2C(=O)C(C)(OC(=O)c3ccc(OC)cc3)C(=O)C(c3ccco3)=C2C=C1CCCC (stereo not given),7.3%[11.5 µM],12.3%[57.1 µM],2.5%,7.08µM*,-15.0%,4.6
CCN(CC)CCNC(=O)C(C)c1n[nH]c(=O)c2ccccc12 (stereo not given),nt,nt,nt,nt,nt,-5.1
Cc1cc(S(=O)(=O)N2CCCC2)ccc1OCC(=O)NCc1ccco1,?,10.5%,?,10µM*,-0.9%,-7.1
N#CC1=C(N)Oc2n[nH]c(-c3ccccc3)c2C12C(=O)N(Cc1cccc(F)c1)c1ccccc12 (stereo not given),nt,nt,nt,nt,nt,2.0
COc1ccc(-c2noc(CSc3nnc(-c4ccco4)n3C)n2)c(OC)c1,nt,nt,nt,nt,nt,12.1
